Laboratory results published in PubChem BioAssay (NCI).
Compounds without any hit were thinned out: in the full panel of roughly 83,000, 20% have a hit.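 Testing used 96-well plates and a 48-hour single-concentration exposure. Example: -40 means 40% of the starting cells died.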 Calls of active or inactive are those of the source. The calls were made as follows: active = growth percent below 10; inactive = the rest.

Experiments:
Test in all cases: NCI-60 one-dose screen, 48 h (100 = growth as untreated, 0 = no growth, -100 = all killed)
HCT-15 colon = settings: 10 µM unless noted
HT29 colon = settings: 10 µM unless noted
SNB-75 CNS = settings: 10 µM unless noted
SNB-19 CNS = settings: 10 µM unless noted
U251 CNS = settings: 10 µM unless noted
PC-3 prostate = settings: 10 µM unless noted
SK-MEL-5 melanoma = settings: 10 µM unless noted
UACC-62 melanoma = settings: 10 µM unless noted
LOX IMVI melanoma = settings: 10 µM unless noted
SK-MEL-28 melanoma = settings: 10 µM unless noted
SK-MEL-2 melanoma = settings: 10 µM unless noted
EKVX NSCLC = settings: 10 µM
SN12C renal = settings: 10 µM unless noted
UO-31 renal = settings: 10 µM unless noted
TK-10 renal = settings: 10 µM unless noted
ACHN renal = settings: 10 µM unless noted
CAKI-1 renal = settings: 10 µM unless noted
A498 renal = settings: 10 µM unless noted
CCRF-CEM leukemia = settings: 10 µM
MOLT-4 leukemia = settings: 10 µM unless noted

Measured: growth

COc1cc2c(c(OC)c1OC)C(=O)CC(c1cccc(C(=O)Nc3cccc(Br)c3)c1)O2 (stereo not drawn)
inactive: HCT-15 colon 72.1% | HT29 colon 82.3% | SNB-75 CNS 75.4% | SNB-19 CNS 76.4% | U251 CNS 81.8% | PC-3 prostate 59.1% | SK-MEL-5 melanoma 72.9% | UACC-62 melanoma 58.4% | LOX IMVI melanoma 90% | SK-MEL-28 melanoma 91.9% | SK-MEL-2 melanoma 73.8% | EKVX NSCLC 85.1% | SN12C renal 71.7% | UO-31 renal 51.3% | TK-10 renal 109% | ACHN renal 89.1% | CAKI-1 renal 85.3% | A498 renal 76% | CCRF-CEM leukemia 45% | MOLT-4 leukemia 48.8%

CCC(CCCN1C(=O)c2ccccc2C1=O)Nc1cc(OC)cc2c(C)ccnc12 (stereo not drawn)
inactive: HCT-15 colon 91.5% | HT29 colon 100% | SNB-75 CNS 92.2% | SNB-19 CNS 102% | U251 CNS 90.7% | PC-3 prostate 89.1% | SK-MEL-5 melanoma 85.3% | UACC-62 melanoma 69.5% | LOX IMVI melanoma 95.8% | SK-MEL-28 melanoma 101% | SK-MEL-2 melanoma 87% | EKVX NSCLC 84.5% | SN12C renal 97.8% | UO-31 renal 115% | TK-10 renal 120% | ACHN renal 100% | CAKI-1 renal 75.7% | A498 renal 60% | CCRF-CEM leukemia 105% | MOLT-4 leukemia 66.3%

CCCCCCCCCC[N+](C)(C)C
inactive: HCT-15 colon 39.3% | SNB-19 CNS 13.4% | UACC-62 melanoma 28.5% | SK-MEL-28 melanoma 51.8% | SK-MEL-2 melanoma 56.3% | EKVX NSCLC 72.9% | SN12C renal 29.5% | UO-31 renal 72.9% | ACHN renal 24.9% | CAKI-1 renal 58.4% | A498 renal 32.9%
active: HT29 colon 8.24% | SNB-75 CNS -22.8% | U251 CNS -75.4% | PC-3 prostate -49% | SK-MEL-5 melanoma -13.6% | LOX IMVI melanoma -78.4% | TK-10 renal -25.1% | CCRF-CEM leukemia -18.8% | MOLT-4 leukemia -0.229%

COCn1c(C(=O)OC)cc2oc(/C=C3/SC(=S)N(N)C3=O)cc21
inactive: HCT-15 colon 105% | HT29 colon 97.2% | SNB-75 CNS 64.6% | SNB-19 CNS 97.2% | U251 CNS 75.8% | PC-3 prostate 57.2% | SK-MEL-5 melanoma 91.7% | UACC-62 melanoma 94% | LOX IMVI melanoma 87.3% | SK-MEL-28 melanoma 92.9% | SK-MEL-2 melanoma 96.9% | EKVX NSCLC 91.8% | SN12C renal 121% | UO-31 renal 95.7% | TK-10 renal 101% | ACHN renal 110% | CAKI-1 renal 87.3% | A498 renal 54% | CCRF-CEM leukemia 98.1% | MOLT-4 leukemia 68.6%

COC(=O)C(C)[C@H]1CC[C@@H]2[C@]1(C)CC=C1[C@]23C=C[C@]2(C[C@@H](OC(C)=O)CC[C@]12C)C(C(=O)OC)C3C(=O)OC (stereo partly drawn)
inactive: HCT-15 colon 61.5% | HT29 colon 95.2% | SNB-75 CNS 98.5% | SNB-19 CNS 95.9% | U251 CNS 88.8% | PC-3 prostate 57.1% | SK-MEL-5 melanoma 60.6% | UACC-62 melanoma 79.9% | LOX IMVI melanoma 91.7% | SK-MEL-28 melanoma 95% | SK-MEL-2 melanoma 100% | EKVX NSCLC 86.1% | SN12C renal 100% | UO-31 renal 86.7% | TK-10 renal 109% | ACHN renal 112% | CAKI-1 renal 94.7% | A498 renal 106% | CCRF-CEM leukemia 74.4% | MOLT-4 leukemia 46.7%

CCOC(=O)c1cc(-c2ccc(OC)cc2)[nH]c1NNC(=O)CCOC
inactive: HCT-15 colon 111% | HT29 colon 112% | SNB-75 CNS 106% | SNB-19 CNS 103% | U251 CNS 101% | PC-3 prostate 93.2% | SK-MEL-5 melanoma 99.3% | UACC-62 melanoma 93.6% | LOX IMVI melanoma 94.8% | SK-MEL-28 melanoma 114% | SK-MEL-2 melanoma 103% | EKVX NSCLC 101% | SN12C renal 107% | UO-31 renal 77% | TK-10 renal 63.7% | ACHN renal 107% | CAKI-1 renal 88.8% | A498 renal 77.8% | CCRF-CEM leukemia 57.8% | MOLT-4 leukemia 58.1%

Cc1nc(NC(=S)Nc2ccc(F)cc2)sc1C(=O)NNC(=S)Nc1ccc(F)cc1
active: SK-MEL-2 melanoma 3.22%
inactive: HCT-15 colon 61.9% | HT29 colon 61.7% | SNB-75 CNS 113% | SNB-19 CNS 76.9% | U251 CNS 53.1% | PC-3 prostate 52.1% | SK-MEL-5 melanoma 48.8% | UACC-62 melanoma 36.9% | LOX IMVI melanoma 70.6% | SK-MEL-28 melanoma 78% | EKVX NSCLC 63.2% | SN12C renal 71.8% | UO-31 renal 38.7% | TK-10 renal 43.5% | ACHN renal 65.3% | CAKI-1 renal 101% | A498 renal 53.6% | CCRF-CEM leukemia 40.1% | MOLT-4 leukemia 36.5%

COc1cc(-c2c3c(cn2CCN2CCCCC2)-c2oncc2CC3)cc(OC)c1OC
inactive: HCT-15 colon 98.3% | HT29 colon 84% | SNB-75 CNS 81.4% | SNB-19 CNS 99.8% | U251 CNS 101% | PC-3 prostate 89.7% | SK-MEL-5 melanoma 98.3% | UACC-62 melanoma 90.4% | LOX IMVI melanoma 97.7% | SK-MEL-28 melanoma 100% | SK-MEL-2 melanoma 106% | EKVX NSCLC 102% | SN12C renal 101% | UO-31 renal 80.2% | TK-10 renal 100% | ACHN renal 89.7% | CAKI-1 renal 87% | A498 renal 90.9% | CCRF-CEM leukemia 103% | MOLT-4 leukemia 100%

COc1cc(N2C(=O)C=CC2=O)ccc1N1C(=O)C=CC1=O
inactive: HCT-15 colon 109% | HT29 colon 102% | SNB-75 CNS 90.2% | SNB-19 CNS 107% | U251 CNS 97.5% | PC-3 prostate 94.8% | SK-MEL-5 melanoma 104% | UACC-62 melanoma 106% | LOX IMVI melanoma 99.1% | SK-MEL-28 melanoma 103% | SK-MEL-2 melanoma 113% | EKVX NSCLC 94.2% | SN12C renal 105% | UO-31 renal 87.1% | TK-10 renal 86.4% | ACHN renal 96.6% | CAKI-1 renal 93.7% | A498 renal 74.9% | CCRF-CEM leukemia 18.9% | MOLT-4 leukemia 100%

Cc1c(CN(C)C)cc(C(C)C)cc1C(C)C
inactive: HCT-15 colon 113% | HT29 colon 86.4% | SNB-75 CNS 96.7% | SNB-19 CNS 102% | U251 CNS 100% | PC-3 prostate 109% | SK-MEL-5 melanoma 104% | UACC-62 melanoma 106% | LOX IMVI melanoma 98.7% | SK-MEL-28 melanoma 107% | SK-MEL-2 melanoma 107% | EKVX NSCLC 106% | SN12C renal 96.9% | UO-31 renal 108% | TK-10 renal 94.9% | ACHN renal 112% | CAKI-1 renal 103% | A498 renal 94.8%

CCCCCCCCC/C(=N\NC(=O)c1ccncc1)c1ccc(O)c(O)c1O
inactive: HCT-15 colon 34.9% | HT29 colon 29% | SNB-75 CNS 37.1% | SNB-19 CNS 33.8% | U251 CNS 12.1% | PC-3 prostate 47% | LOX IMVI melanoma 22.9% | SK-MEL-28 melanoma 43.7% | SK-MEL-2 melanoma 38.5% | EKVX NSCLC 34.5% | SN12C renal 25.7% | UO-31 renal 20.8% | TK-10 renal 43.1% | ACHN renal 15.8% | CAKI-1 renal 14.3% | A498 renal 45% | MOLT-4 leukemia 15.5%
active: SK-MEL-5 melanoma -18.8% | UACC-62 melanoma -5.54% | CCRF-CEM leukemia 9.71%

C#CCCCCCCC[C@@H]1OC(=O)[C@H]([C@@H](C)CC)NC(=O)[C@@H]([C@@H](C)CC)NC(=O)CC(=O)[C@@H]1C
inactive: HCT-15 colon 97.3% | HT29 colon 122% | SNB-75 CNS 80.9% | SNB-19 CNS 97.6% | U251 CNS 105% | PC-3 prostate 90.8% | SK-MEL-5 melanoma 102% | UACC-62 melanoma 83% | LOX IMVI melanoma 92% | SK-MEL-28 melanoma 109% | SK-MEL-2 melanoma 107% | EKVX NSCLC 93.4% | SN12C renal 94.9% | UO-31 renal 60.9% | TK-10 renal 141% | ACHN renal 86.8% | CAKI-1 renal 69.8% | A498 renal 86.6% | CCRF-CEM leukemia 93% | MOLT-4 leukemia 87.2%

Cc1ccc2c(O)c(O)cc(NC(C)CCCN)c2n1 (stereo not drawn)
inactive: HCT-15 colon 116% | HT29 colon 47.7% | SNB-75 CNS 108% | SNB-19 CNS 87.7% | U251 CNS 25.7% | PC-3 prostate 89.2% | SK-MEL-5 melanoma 95.7% | UACC-62 melanoma 113% | LOX IMVI melanoma 31.2% | SK-MEL-28 melanoma 131% | SK-MEL-2 melanoma 75% | EKVX NSCLC 78% | SN12C renal 32.2% | UO-31 renal 96.8% | TK-10 renal 104% | ACHN renal 108% | CAKI-1 renal 87.4% | A498 renal 81.3% | CCRF-CEM leukemia 39.9%
active: MOLT-4 leukemia 7.64%

Nc1cc(N)c2nc(-c3ccccc3)c(NCCc3ccc(Cl)c(Cl)c3)nc2c1
active: HCT-15 colon -87.7% | HT29 colon -36.3% | SNB-75 CNS -33.7% | SNB-19 CNS -69.4% | U251 CNS -100% | PC-3 prostate -90.5% | SK-MEL-5 melanoma -99.1% | UACC-62 melanoma -91.7% | LOX IMVI melanoma -91.5% | SK-MEL-28 melanoma -79.3% | SK-MEL-2 melanoma -62.7% | EKVX NSCLC -100% | SN12C renal -96.6% | UO-31 renal -93% | TK-10 renal -92.5% | ACHN renal -100% | CAKI-1 renal -92.4% | A498 renal -34.4% | CCRF-CEM leukemia -66.1% | MOLT-4 leukemia -16.4%

COc1cc2c(/C=C3\C(=O)Nc4ccc(Br)cc43)c(Cl)n(C)c2cc1C
inactive: SNB-75 CNS 31.6% | SNB-19 CNS 24% | U251 CNS 10.2% | PC-3 prostate 11.8% | UACC-62 melanoma 29.7% | SK-MEL-28 melanoma 55.6% | SK-MEL-2 melanoma 29.7% | EKVX NSCLC 42.1% | SN12C renal 35.5% | UO-31 renal 31.6% | TK-10 renal 31.2% | ACHN renal 29.5% | CAKI-1 renal 69.7%
active: HCT-15 colon 6.8% | HT29 colon 7.9% | SK-MEL-5 melanoma -3% | LOX IMVI melanoma 9.9% | A498 renal 3.37% | CCRF-CEM leukemia -11.7% | MOLT-4 leukemia 4.36%

Brc1ccc(-c2nc3ccccc3s2)cc1
inactive: HCT-15 colon 91.6% | HT29 colon 107% | SNB-75 CNS 80.6% | SNB-19 CNS 94.9% | U251 CNS 96.1% | PC-3 prostate 83.6% | SK-MEL-5 melanoma 94.4% | UACC-62 melanoma 89.1% | LOX IMVI melanoma 89.5% | SK-MEL-28 melanoma 109% | SK-MEL-2 melanoma 105% | EKVX NSCLC 75.4% | SN12C renal 95% | UO-31 renal 59.5% | TK-10 renal 142% | ACHN renal 92% | CAKI-1 renal 73.4% | A498 renal 77.2% | CCRF-CEM leukemia 95.5% | MOLT-4 leukemia 88.1%
